Data published in PubChem BioAssay (Tox21).
Values joined by “and” are separate entries in the source; they are usually repeats but may differ in a detail not shown here. Identical values can stand only once. Inconclusive results are not listed. A structure can be active in one record and inactive in another. Active and inactive are the calls of the source. Calls follow the shape of the dose curve; as a rule, active = well fitted cell-killing curve with a large enough effect in the repeat runs; inconclusive = weak or mixed curves; inactive = no such curve, though single readings can be large or run the other way.

Assay: qHTS assay for identifying genotoxic compounds that show differential cytotoxicity against isogenic chicken DT40 cell lines with known DNA damage response pathways - Rad54/Ku70 mutant cell line (AID 743015); also: nearly all actives have a fitted effect of over 60% in size
Details: DT40 Rad54/Ku70 mutant viability, CellTiter-Glo, 40 h; series mostly up to 66.8 µM; activity change, negative = cytotoxicity: at the top concentration
Excerpt: National Center for Advancing Translational Sciences [NCATS]
NIH Chemical Genomics Center [NCGC]
U.S. Environmental Protection Agency [EPA]
National Institutes of Environmental Health Sciences [NIEHS]
National Toxicology Program [NTP]
U.S. Food and Drug Administration [FDA]
DNA repair pathways play a critical role in cellular homeostasis by repairing DNA damage induced by endogenous processes and xenobiotics. Isogenic chicken DT40 cell lines deficient in different DNA repair pathways can be used to identify genotoxic compounds and aid in characterizing the nature of the DNA damage induced. Two DNA repair-deficient cell lines with disrupted genes, Rad54/Ku70 or Rev3, were used to screen the Tox21 10K compound library. Possible genotoxicity was based on the presence of a significant increase in cytotoxicity in one or more of the DNA repair-deficient cell lines compared to that observed in the parental DNA repair-proficient cell line. CellTiter Glo viability assay (Promega, Madison, WI) was used to measure cell viability in these cells after compound treatment. This assay includes the data from the Rad54/Ku70 mutant cell line.
Tox21 Assay Protocol Summary:
300 DT40 mutant cells in 5 uL/well were dispensed into white, solid-bottom 1536-well plates using a Multidrop Combi (ThermoFisher Scientific, Waltham, MA) dispenser. After the assay plates were incubated at 37 C/5% CO2 for approximately 0.5 hour, 23 nL of compounds dissolved in DMSO, positive controls or DMSO only was transferred into the assay plate by a pintool work station (Kalypsys, San Diego, CA). The assay plates were incubated at 37 C/5% CO2 for 40 hours. After 5 uL per well of CellTiter-Glo reagent was added into each well of the assay plates, the plates were incubated for 30 min at room temperature and the luminescence intensity of the plates was measured using a ViewLux (PerkinElmer, Shelton, CT) plate reader.
% is scaled to controls: 0 for no effect and ±100 for the full control effect; potency is read from the fitted curve at half-maximal effect.

Question: With `CC(C)(C)C(O)/C(=C\c1ccc(Cl)cc1Cl)n1cncn1` (stereo not given) as the compound, how does the Potency read?
Answer: 18.6 µM (active)

Question: For `CC(=O)OC1(c2ccccc2)CCN(CCc2ccccc2)CC1`, which Potency is on record?
Answer: 4.43 µM (active)

Question: Which Potency does the source give for `CC(C)(C)c1ccc(CSc2cnn(C(C)(C)C)c(=O)c2Cl)cc1` here?
Answer: 0.0109 µM (active)

Question: For `CC1(c2ccc(Oc3ccccc3)cc2)OC(=O)N(Nc2ccccc2)C1=O` (stereo not given), which Potency is on record?
Answer: 0.774 µM (active)

Question: With `CCc1nn(C)c(C(=O)NCc2ccc(C(C)(C)C)cc2)c1Cl` as the compound, how does the Potency read?
Answer: 0.0545 µM (active)

Question: For `CCN(CC)C(=S)[S-].CCN(CC)C(=S)[S-].[Zn+2]`, which Potency is on record?
Answer: 1.08 µM (active)

Question: For `CC(c1ccc(O)cc1)c1ccc(O)cc1`, which “activity change, negative = cytotoxicity” value is on record?
Answer: -0.672% (inactive)

Question: With `Clc1ccc(C(c2ccccc2Cl)C(Cl)(Cl)Cl)cc1` (stereo not given) as the compound, how does the Potency read?
Answer: 28.4 µM (active)

Question: Which Potency does the source give for `CCCCCCCCCC[N+](C)(C)CCCCCCCCCC` here?
Answer: 1.06 µM (active) and 344 nM (active)

Question: Which Potency does the source give for `CC(C)(O)c1cnn2c(-c3ccc(F)c(-c4c(F)cccc4C#N)c3)cnc2n1` here?
Answer: 21.7 µM (active)

Question: For `O=[N+]([O-])c1ccc2ccc3cccc4ccc1c2c34`, which “activity change, negative = cytotoxicity” value is on record?
Answer: -4.83% (inactive)

Question: With `Nc1ccc(Sc2ccc(N)cc2)cc1` as the compound, how does the Potency read?
Answer: 62.9 µM (active)

Question: With `Cc1cc(C)c(C2=C(OC(=O)CC(C)(C)C)C3(CCCC3)OC2=O)c(C)c1` as the compound, how does the “activity change, negative = cytotoxicity” value read?
Answer: -14.2% [at 95.1 µM] (inactive)

Question: For `CN(C)S(=O)(=O)N(SC(F)(Cl)Cl)c1ccccc1`, which Potency is on record?
Answer: 0.109 µM (active)

Question: With `ClCc1ccc(Cl)cc1Cl` as the compound, how does the “activity change, negative = cytotoxicity” value read?
Answer: 1.69% (inactive)

Question: With `CC(=O)O[C@H]1CC[C@@]2(C)C(=CC[C@@H]3[C@@H]2CC[C@]2(C)C(=O)CC[C@@H]32)C1` as the compound, how does the “activity change, negative = cytotoxicity” value read?
Answer: 7.02% (inactive)

Question: Which “activity change, negative = cytotoxicity” value does the source give for `C1CCC2CCCCC2C1` (stereo not given) here?
Answer: -0.958% [at 95.1 µM] (inactive)

Question: For `CCCN(CCC)c1c([N+](=O)[O-])cc(S(N)(=O)=O)cc1[N+](=O)[O-]`, which Potency is on record?
Answer: 22.1 µM (active)

Question: With `N#CNC#N` as the compound, how does the Potency read?
Answer: 61.8 µM (active)

Question: With `CCCCCCCCc1ccc(O)cc1` as the compound, how does the Potency read?
Answer: 25.2 µM (active)

Question: For `CCCCOCN(C(=O)CCl)c1c(CC)cccc1CC`, which Potency is on record?
Answer: 9.69 µM (active)

Question: With `CC(C)C1CCC(Cc2ccc(Cl)cc2)C1(O)Cn1cncn1` (stereo not given) as the compound, how does the Potency read?
Answer: 8.55 µM (active)

Question: Which “activity change, negative = cytotoxicity” value does the source give for `COc1cc(N)c(Cl)cc1C(=O)NC1CN2CCC1CC2` (stereo not given) here?
Answer: 5.85% (inactive)

Question: For `CC(C)[C@H](C(=O)O[C@H](C#N)c1cccc(Oc2ccccc2)c1)c1ccc(Cl)cc1`, which Potency is on record?
Answer: 30.6 µM (active)

Question: Which Potency does the source give for `CC(C)N1C(=O)N(c2ccccc2)CSC1=NC(C)(C)C` here?
Answer: 24.3 µM (active)

Question: With `[Hg+2].[I-].[I-]` as the compound, how does the Potency read?
Answer: 0.77 µM (active)

Question: For `Clc1ccc(CSC(Cn2ccnc2)c2ccc(Cl)cc2Cl)cc1` (stereo not given), which Potency is on record?
Answer: 12.7 µM (active)

Question: Which Potency does the source give for `O=C(CCl)C(Cl)Cl` here?
Answer: 4.9 µM (active)

Question: With `[CH3][Hg][Cl]` as the compound, how does the Potency read?
Answer: 48.4 µM (active)

Question: Which Potency does the source give for `CCC[CH2][Sn]([CH2]CCC)([CH2]CCC)[O]C(=O)c1ccccc1` here?
Answer: 0.193 µM (active)

Question: Which Potency does the source give for `N#CCCC(Br)(C#N)CBr` (stereo not given) here?
Answer: 7.7 µM (active)

Question: With `c1ccc2cc3c(cc2c1)-c1cccc2cccc-3c12` as the compound, how does the “activity change, negative = cytotoxicity” value read?
Answer: 10.7% (inactive)

Question: For `ClC1=C(Cl)C2(Cl)C3C(Cl)C(Cl)CC3C1(Cl)C2(Cl)Cl` (stereo not given), which Potency is on record?
Answer: 24.3 µM (active)

Question: For `CC(C)(C)c1cc([N+](=O)[O-])cc(C(C)(C)C)c1O`, which Potency is on record?
Answer: 7.7 µM (active)

Question: Which Potency does the source give for `CN(C)C(=S)S` here?
Answer: 1.36 µM (active) and 2.17 µM (active)

Question: For `Cc1cc(C)cc(OP(=O)(Oc2cc(C)cc(C)c2)Oc2cc(C)cc(C)c2)c1`, which “activity change, negative = cytotoxicity” value is on record?
Answer: -8.32% [at 95.1 µM] (inactive)

Question: With `CC[C@H](C)[C@H]1O[C@]2(C=C[C@@H]1C)C[C@@H]1C[C@@H](C/C=C(\C)[C@@H](O[C@H]3C[C@H](OC)[C@@H](O[C@H]4C[C@H](OC)[C@@H](O)[C@H](C)O4)[C@H](C)O3)[C@@H](C)/C=C/C=C3\CO[C@@H]4[C@H](O)C(C)=C[C@@H](C(=O)O1)[C@]34O)O2` as the compound, how does the Potency read?
Answer: 26.6 µM (active) and 6.42 µM (active)

Question: Which Potency does the source give for `CS(=O)(=O)c1ccc(C(=O)C2C(=O)CCCC2=O)c([N+](=O)[O-])c1` here?
Answer: 45.6 µM (active)

Question: With `O=[N+]([O-])c1cc([N+](=O)[O-])c2ccccc2c1` as the compound, how does the Potency read?
Answer: 7.52 µM (active)

Question: Which Potency does the source give for `C[C@H]1CC[C@@H]2[C@@H](C)[C@H]3[C@H](C[C@H]4[C@@H]5CC=C6CC(O[C@@H]7O[C@H](CO)[C@H](O)[C@H](O[C@@H]8O[C@H](CO)[C@@H](O)[C@H](O)[C@H]8O)[C@H]7O[C@H]7O[C@@H](C)[C@H](O)[C@@H](O)[C@H]7O)CC[C@]6(C)[C@H]5CC[C@]34C)N2C1` (stereo not given in full) here?
Answer: 26.6 µM (active) and inactive
